Measurements: PubChem BioAssay (NCI)
This is part of a sample that, as a whole, favours compounds with a hit. Of some 83,000 tested, about 20% had one in any assay.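 Cells were grown in 96-well plates and exposed to the test compound at a single concentration for 48 hours; results are reported as percent growth, with values below 10 considered active.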 Unmarked numbers belong to inactive results. Active and inactive are the calls of the source.

What was measured:
Assay in all cases: NCI-60 one-dose screen, 48 h (100 = growth as untreated, 0 = no growth, -100 = all killed)
Settings in all cases: 10 µM
T-47D breast = tested on: T-47D breast
MDA-MB-435 melanoma = tested on: MDA-MB-435 melanoma
SW-620 colon = tested on: SW-620 colon
MCF7 breast = tested on: MCF7 breast
HCT-116 colon = tested on: HCT-116 colon
HCC-2998 colon = tested on: HCC-2998 colon
KM12 colon = tested on: KM12 colon
BT-549 breast = tested on: BT-549 breast

## O=C(/C=C/c1ccccn1)c1ccccc1
T-47D breast
  growth: 66.9%
MDA-MB-435 melanoma
  growth: 52.4%
SW-620 colon
  growth: -51.3% (active)
MCF7 breast
  growth: 15%
HCT-116 colon
  growth: -90.8% (active)
HCC-2998 colon
  growth: 62.9%
KM12 colon
  growth: 7.87% (active)

## O=C(O)COc1ccc(OCC(=O)O)cc1
T-47D breast
  growth: 5.61% (active)
BT-549 breast
  growth: 20.9%
MDA-MB-435 melanoma
  growth: 30.4%
SW-620 colon
  growth: 15.1%
MCF7 breast
  growth: 6.66% (active)
HCT-116 colon
  growth: 9.02% (active)
HCC-2998 colon
  growth: -34.2% (active)
KM12 colon
  growth: 8.16% (active)

## O=C1C=C(O)c2ccccc2C1=O.[Ag]
T-47D breast
  growth: 79.5%
BT-549 breast
  growth: 115%
MDA-MB-435 melanoma
  growth: 111%
SW-620 colon
  growth: 106%
MCF7 breast
  growth: 95.7%
HCT-116 colon
  growth: 111%
HCC-2998 colon
  growth: 88.8%
KM12 colon
  growth: 96.4%

## CO[C@H](C(=O)[C@@H](O)[C@@H](C)O)[C@@H]1Cc2cc3cc(OC4CC(OC5CC(O)C(O)C(C)O5)C(O)C(C)O4)c(C)c(O)c3c(O)c2C(=O)[C@H]1OC1CC(OC2CC(OC3CC(C)(O)C(O)C(C)O3)C(O)C(C)O2)C(O)C(C)O1 (stereo partly specified)
T-47D breast
  growth: 7.17% (active)
BT-549 breast
  growth: -19.9% (active)
MDA-MB-435 melanoma
  growth: -62.9% (active)
SW-620 colon
  growth: -25.1% (active)
MCF7 breast
  growth: -3.56% (active)
HCT-116 colon
  growth: 5.29% (active)
KM12 colon
  growth: -5.71% (active)

## CC(=O)OCC(OC(C)=O)C(OC(C)=O)C(OC(C)=O)C(OC(C)=O)C(/C=N/Nc1ccccc1)=N/Nc1ccccc1 (stereo unspecified)
MDA-MB-435 melanoma
  growth: 65.6%
SW-620 colon
  growth: 49.7%
MCF7 breast
  growth: 44.1%
HCT-116 colon
  growth: 64.1%
HCC-2998 colon
  growth: 91.2%
KM12 colon
  growth: 45.3%
